For the test, the system named is LXRb:RXRa (NR concentration 270 nM, RXRa partner concentration 90 nM). Nature of the test: PBM binding z-score (relative to random genomic background probes); higher = stronger binding; sequences stand for … in GC…GCGATTGACAGCGTAGAATGAAGG
The method, then:
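Protein-binding microarray (Agilent 4x180K custom design, double-stranded 60-nt probes: 5' GC cap, 34-nt variable region, 24-nt constant primer region; full probe sequence given). Purified or IVT nuclear receptor:RXRα heterodimers (3:1 NR:RXRα, mostly 270:90 nM) or homodimers were incubated for 1 h in PBS with 2% milk and no ligand, then detected with Alexa488 antibodies. Fluorescence from o1-orientation probes (~5 replicates averaged) was converted to z-scores against 500 random hg19 background probes. Variable regions are seed direct-repeat (DR0–DR5) sites, all their single-nucleotide variants and half-site ablations.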
In turn, AGAATGAGGTTACTAAAGATCAGGGAAACGCTTG gave a PBM binding z-score of 5.45.
As for CAAACCAGGTCAAGAGGTCAAAGTCCGCTTCCCG, the figure is 5.73; as for CCTTACGGGTCCCTCCAGGTTATAGCATCGGAGT, -0.459; as for AGAATGGGGTTACCAAAGATCAGGGAAACGCTTG, 5.03.
As for CGTCCGAGGTCATAGGAGGTCAGTGAAGACAGAT, the figure is 6.8.
CGTCCAAAGTCAAAGGTCAGTGAAGAGATGACGG yielded a PBM binding z-score of 3.44.
The result for ATATGTAGGTTAAGCGTCATTCAGGTTGGTTCGC reads 0.883; that for ATATGTAGGTTAGCTGGGGTCATTCACACTAGGC, 5.1; that for TCTATTAGTTGATTAGGGCAACCGAAACAGCGGA, 0.544.
As for ACTTACGGCTCAACGAGGTTATAGCACGCGTATA, the figure is 0.741; as for AGAATGAGGTTAAGTTCAGGGAAACAGAATACAT, 2.78.
TAGCCTAGGTCACATCGGGCCAGTATACGCTATA gave a PBM binding z-score of 2.29.
Consider GGAACGAGGTCAAGTTGATAGCAGAGTTTGATGG, for which the PBM binding z-score amounted to 5.3.
Consider CCTACTCGGCCAAAAAGGTCATTGATGCCGATAA, for which the PBM binding z-score is 4.63.
The result for CCTTACGGGTCACTGACAGGTTATAGCGTTTGGA reads 3.4; that for AGTCAAAGTTTATCTAGGTAACGTAAGATATGCT, 0.175.
Regarding CGTCCAAGGACAATGCTAGGTCAGTGAAAGCATT, the PBM binding z-score is -0.0607.
The result for CGTCAAAGGTCAGCAGGTCAGTGAAAGCGACGTG reads 4.97; that for ATATGTAGGTTAGGGTCAGTCAGAAAGTAGGGAA, 3; that for TAGCCTAGGTCATGCGGGCCAATATAGTGTCGGC, 1.9.
On to CGTCAAAGTCCAAGGTAACGTAACAGAAAGCAGC, for which the PBM binding z-score was -0.011.
The result for ATATGTAGGTTATCGGGTCATACAGTTTGCGCAT reads 3; that for TCTCGGAGGACACCAAAGGTCAGAGCTCGACATC, 3.46; that for ACTTACGGGTCTACGAGGTTATAGCACGCGTATA, 0.819.
The result for AGTCAAAGTGCATCTAGGTAACGTAAGATATGCT reads 0.11; that for CGAACTAGGTCATCCAGGACCGTGAATACATTGA, 1.72; that for TTGCCAAGGTGAAAGGTCGTTGATGCACGCCTTG, 2.63.
As for CGAACGAGGTCAAAGGACAGTGAAAGGCGACGTA, the figure is 4.81; as for TAGCCTAGGTCATTCAGGGGCCACTATAGAAAGC, 3.38.
With ACTCGGATGACAAAGGTCAGAGCTACGCCAGTGA, the PBM binding z-score was 3.36.
The result for AATAAAGGGTCATCGTAGGCCAGAGTACGCACAG reads 5.46.
As for CCTCGGAGGTCAACAGGAGGTCAGAGCTGCCAGA, the figure is 5.75; as for ACGCGGAGGACAAAGGTCAGAGCTACGCCAGTGA, 3.19.
As for GATACAGGGTCAAGGTCAGAGTACGCGTATTGAT, the figure is 4.85; as for CGTCAAAGTTCAAGGTCACGTAACAGAAAGCAGC, 5.52.
In turn, TTACCAAGGTCAAGGTCGTTGATCCCTCTGTAGA gave a PBM binding z-score of 5.02.
As for ATCGAAAGGTCGAAGGTGAGCATACCCACCCGAA, the figure is 2.79; as for TAGCCTAGGTCATACAGGGGCCAGTATAGAAAGC, 2.48.
CCTAGTTGGTCAAGGTCACATACGCTATAGGTAC gave a PBM binding z-score of 3.56.
The sequence CCTAGTTGTTCAGGAGGTCACACACCGGATATGA yielded a PBM binding z-score of 3.76.
